DPM-DC inhibit: S. pneumoniae DPM-DC inhibition; 65,000 tested, 0.49% active; purified DPM-DC, PK/LDH coupled NADH fluorescence; calls only at 10 µM; AID 556;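 active = the 320 compounds with the highest percent inhibition in the single-dose primary screen, excluding strongly autofluorescent ones, cut at about 32% in these data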;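 note: kinetic rate of NADH fluorescence loss reporting ADP formed by the decarboxylase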
A340 absorber: absorbance at 340 nm. 65,000 tested, under 10 active. AID 708. fold change at 10 µM. compound absorbance at 340 nm, fold over control;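 active = at 10 µM dose, initial 340 nm absorbance at least 2 fold that of control wells; inactive = change under 2 fold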;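 note: initial absorbance extrapolated from kinetic A340 decline of NADH oxidation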
Autofluor 339: intrinsic fluorescence of library compounds, ex339/em460 – biochemical, MLSMR library, data from DPM-DC assay, artefact control, profiling panel; fluorescence fold increase at 10 µM; 65,000 tested, 5.5% active; compound autofluorescence, ex339/em460 nm, NADH buffer; hits give high values; 1 = no-compound wells, NADH background; AID 709;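 active = at 10 µM, mean starting fluorescence two-fold or more over control wells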;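 note: signal is the first read of a kinetic run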
NADH enzymes: inhibition of NAD/NADH coupling enzymes, library profiling. coupled PK/LDH NADH assays, four targets. IC50, µM (titrated, usually from 10 µM), for the others: at the highest dose inhibition. 65,000 tested, 0.02% active. AID 774;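 active = single-dose screening hits from any of four coupled enzyme assays that gave an IC50 when retested across doses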;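 note: the DPM-DC format reads NADH fluorescence rather than 340 nm absorbance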
PMK inhibit: blocks S. pneumoniae phosphomevalonate kinase; AID 539; inhibition, % at 10 µM; 65,000 tested, 0.49% active; purified PMK, PK/LDH-coupled NADH absorbance 340 nm;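 active = top-ranked compounds by inhibition in the single 10 µM screen, taking a fixed number of the strongest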;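 note: 0% = full reaction with DMSO carrier and 100% = background rate without enzyme reaction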
MK inhibit: S. pneumoniae mevalonate kinase inhibition; purified MK, PK/LDH-coupled NADH absorbance 340 nm; inhibition, % at 10 µM; 65,000 tested, 0.48% active; AID 555;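 active = ranked among the strongest by inhibition in the single 10 µM screen, a fixed top-ranked set picked for dose follow-up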
Numbers without * were called inactive; i = inactive; nt = no result shown; + = active, no number. Most compounds without a hit are left out; they make up all but 6.8% or so of the library.

SMILES	DPM-DC inhibit	A340 absorber	Autofluor 339	NADH enzymes	PMK inhibit	MK inhibit
COC(=O)c1cc(OC)c(OC)cc1NC(=O)c1oc2ccccc2c1C	+	1.1	2.5*	16%	5	9
COc1ccccc1N(C(=O)c1snc(C(N)=O)c1N)C(C(=O)NCCC(C)C)c1ccco1 (stereo not drawn)	i	1.1	2.5*	10%	7	7
COc1ccc(CCNC(=O)COC(=O)c2cnccn2)cc1	i	0.97	1	6%	14	5
COCCN(CCOC)Cc1cc(=O)oc2cc3c(cc12)CCC3	i	1.1	1.2	9%	14	7
COc1ccc2c(c1)[nH]c1c(=O)n(CCN3CCCC3)cnc12	i	1.1	0.91	7%	9	8
CCOc1cc2[nH]c(=O)n(CCCCC(=O)NC3CCCCC3)c(=O)c2cc1OCC	i	1.1	2.5*	5%	2	3
Cc1ccc(-c2nn3c(C)nnc3s2)cc1NCc1c(F)cccc1Cl	i	1.1	2.3*	14%	6	6
Cn1cccc1Cc1nnc(SCC(=O)Nc2ccc3c(c2)OCCO3)n1CCc1ccccc1	i	1	1.1	6%	12	7
COc1ccc(OC(C)=O)c(C2c3cc(OC)c(OC)cc3CCN2C(C)=O)c1 (stereo not drawn)	i	1	1.1	8%	20	4
COc1ccc(CCNc2oc(-c3ccco3)nc2C#N)cc1	i	1	2.4*	6%	13	8
CCOc1ccccc1NC(=O)C1CCN(S(=O)(=O)c2cccc3cccnc23)CC1	i	1.1	1.1	7%	13	8
CC(CN1CCN(C)CC1)OC(=O)c1ccc(Cl)cc1 (stereo not drawn)	i	1	0.97	10%	28*	2
CCOc1ccc(OCC)c(NC(=O)CN2CCN(C(=O)c3ccco3)CC2)c1	i	0.99	1.1	2%	0	20
CC(C)Cn1c(N)c(C(=O)COC(=O)c2cc(-c3ccco3)nc3ccccc23)c(=O)n(C)c1=O	nt	1	2.1*	1%	0	0
C/C(=N\O)c1ccc2c3ccccc3n(C)c2c1	i	1	2.7*	10%	1	11
O=C(COC(=O)C1c2ccccc2Oc2ccccc21)Nc1ccc2c(c1)OCO2	i	1	1.1	4%	13	0
CCOC(=O)C1=C(c2ccccc2)N2CCN=C2S1	i	1	1.1	3%	22	2
CCOc1ccccc1NC(=O)c1c(NC(=O)CNCc2ccco2)sc2c1CCC2	i	1.1	1.4	5%	11	3
COc1ccccc1Cn1c(-c2ccco2)nc2nc3ccccc3nc21	i	1	1.7	4%	1	9
CCCCn1c2nc3ccccc3nc2c2c(=N)oc(C)nc21	nt	1.1	2.2*	5%	0	10
COc1ccc(CN2C(=O)c3cccnc3C2Nc2cc(Cl)c(OC)cc2OC)cc1 (stereo not drawn)	i	1.1	1.1	24%	15	57*
Cc1ccc(OCC(=O)Nc2ccc(O)c(C(=O)O)c2)cc1C	nt	1	3.3*	8%	6	9
Cc1occc1C(=O)Nc1cc(C(F)(F)F)ccc1Cl	i	1	1	3%	1	6
COC(=O)CC1SC(=O)NC1=Nc1ccccc1 (stereo not drawn)	+	1	1.7	39%	11	7
CN(C(=O)C1CCOC1)c1nnc(C2CCOC2)s1 (stereo not drawn)	i	1	1.1	9%	27*	1
SMILES	DPM-DC inhibit	A340 absorber	Autofluor 339	NADH enzymes	PMK inhibit	MK inhibit
CC1CCN(C(=O)CSc2nnc(-c3cc4ccccc4cc3O)n2Cc2ccco2)CC1	i	0.98	1.1	1%	0	2
COC(=O)c1ccccc1NC(=O)c1cc(-c2cccs2)on1	i	1	2*	11%	15	8
N#CC1=C(O)C(c2ccccc2)n2c1nc(=O)c1ccccc12 (stereo not drawn)	nt	1.1	5*	2%	0	3
Cn1c(=O)c2c(ncn2CC(=O)N2CCN(c3ccc(F)cc3)CC2)n(C)c1=O	i	1	1.1	4%	0	8
COc1ccccc1C(c1nnnn1C(C)(C)C)N1CCN(C(=O)c2ccco2)CC1 (stereo not drawn)	i	1	1.1	8%	13	10
Cc1cc2n(n1)C(c1ccccc1Cl)Nc1ccccc1-2 (stereo not drawn)	i	1	1.4	3%	5	0
CN(CCc1ccccn1)S(=O)(=O)c1ccccc1F	i	1.1	1	5%	0	16
CC(C)n1c(SCC(=O)N2CCCc3ccccc32)nc2c1c(=O)n(C)c(=O)n2C	i	0.96	1.1	5%	13	3
Cc1nc2c(C(=O)NCc3ccco3)cnn2c(C)c1Cc1ccc(F)cc1Cl	i	1	3.1*	6%	7	0
CC(C)Cn1cc(C(=O)NCC2CCCO2)c2c3ccccc3n(C)c2c1=O (stereo not drawn)	i	1	2.5*	9%	13	11
CCCSc1nc(N2CCCC2)c2c(c1C#N)CC(C)(C)OC2	i	1.1	1.2	1%	1	1
CC1(C)Cc2c(sc3nc(SCC#N)n(C4CCCCC4)c(=O)c23)CO1	i	1	1	3%	0	8
CCOC(=O)C1=C(C)Nc2nc(SCC)[nH]c(=O)c2C1c1ccncc1 (stereo not drawn)	i	1.1	1.2	3%	0	9
CCN(CC)C(=O)c1cc2c(=O)n3ccccc3nc2s1	nt	1.1	2.1*	1%	0	2
CCOc1cc(-c2nc3ccccn3c2NCC2CCCO2)ccc1O (stereo not drawn)	nt	1	3*	4%	15	14
O=C(Nc1nc2c(s1)CCCC2=O)c1cnccn1	i	1.2	1	7%	6	9
COC(=O)C1=[N+]([O-])OC(C(=O)OC)C1c1c[nH]c2ccccc12 (stereo not drawn)	i	1	1	9%	12	5
CC(C(=O)NCC1CCCO1)N(C(=O)c1snc(C(N)=O)c1N)c1cccc(F)c1 (stereo not drawn)	i	1.1	3.9*	20%	19	13
CC12CCC(c3c(C(=O)Nc4nccs4)nn(-c4ccccc4)c31)C2(C)C (stereo not drawn)	i	0.99	1.1	8%	17	6
CCN(CC)CCNC(=O)c1cc2c(=O)n(C)c3ccccc3c2n1C	i	1.1	1.7	4%	0	3
CCN(CC)c1ccc2cc(-c3nc4ccccc4[nH]3)c(=O)oc2c1	i	0.8	1.1	8%	i	37
COc1ccc2nc(NC(=O)c3ccc4ncsc4c3)sc2c1	nt	1.1	2.2*	1%	0	2
Cc1cccc(Nc2n[nH]c(=S)s2)c1C	+	1.1	1.1	29%	0	54*
O=C(CN(C(=O)CNS(=O)(=O)c1ccccc1)c1ccc2c(c1)OCCO2)NCc1ccco1	i	1	1.1	8%	19	6
Cc1cccc(CNC(=O)c2ccccc2N)c1	nt	1.1	3.6*	5%	4	6

High-throughput results (PubChem BioAssay)
